Compound activity deposited in PubChem BioAssay by National Center for Advancing Translational Sciences (NCATS).
Compounds with a hit are over-represented: about 3.3% of the library has one in this group of screens.
AmpC inh no detg – blocks E. coli AmpC beta-lactamase in detergent-free assay. P00811. AmpC nitrocefin hydrolysis, absorbance 480 nm, 0.0001% Triton. Potency, µM (titrated, usually from 57.1 µM), for the others: at the top dose activity change, negative = inhibition, actives largely listed as inhibitors. actives 0.52% (n = 330,000);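 further: plate controls were no compound for no effect and no enzyme for full effect; nearly all actives have a fitted effect of over 20% in size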
Target sequence (P00811 whole entry, looked up): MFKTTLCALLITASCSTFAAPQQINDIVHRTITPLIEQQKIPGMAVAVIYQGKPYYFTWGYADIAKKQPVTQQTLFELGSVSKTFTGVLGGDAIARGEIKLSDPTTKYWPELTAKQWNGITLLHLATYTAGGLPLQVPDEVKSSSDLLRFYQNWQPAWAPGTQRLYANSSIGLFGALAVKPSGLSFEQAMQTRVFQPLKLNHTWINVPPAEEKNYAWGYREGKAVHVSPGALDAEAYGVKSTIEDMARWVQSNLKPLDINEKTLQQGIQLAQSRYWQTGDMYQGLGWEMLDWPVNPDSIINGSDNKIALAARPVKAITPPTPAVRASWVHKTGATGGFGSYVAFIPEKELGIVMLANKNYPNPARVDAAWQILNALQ
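AmpC (5.3 nM in the dispensed reagent) in 20 mM phosphate pH 7.0 with 0.01% (detergent screen) or 0.0001% Triton X-100 was preincubated with compounds for 15 min at room temperature. Nitrocefin was then added from an 800 uM solution, and hydrolysis was followed at 480 nm.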
Sm TGR inh – blocks Schistosoma mansoni thioredoxin glutathione reductase. purified TGR, DTNB reduction, TNB absorbance 405 nm. AID 485364. Q962Y6. Potency, µM (series often up to 114 µM), without a hit: at the top dose activity change, negative = inhibition, usual class: inhibitors. actives 3% (n = 360,000); further: nearly all actives have a fitted effect of over 60% in size
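Kinetic colorimetric format: TGR-catalysed, NADPH-driven DTNB reduction monitored via TNB absorbance. Enzyme dispensed at 20 nM; compound exposure 15 min at room temperature before reaction start.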
AmpC inh detg – inhibitors of E. coli AmpC beta-lactamase with detergent; P00811; AmpC hydrolysis of nitrocefin, absorbance 480 nm, 0.01% Triton; Potency, µM (highest dose often 114 µM), for the others: top-dose activity change, negative = inhibition, hits mostly inhibitors; actives 0.041% (n = 370,000); AID 485294;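 further: 0% = no-compound wells and -100% = no-enzyme wells; nearly all actives have a fitted effect of over 25% in size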
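20 mM phosphate pH 7.0 + 0.01% (detergent screen) or 0.0001% Triton X-100; 5.3 nM AmpC reagent; cpd preinc 15 min RT; nitrocefin (800 uM stock) to start; A480 q20 s × 4 min; Activity was normalised to no-enzyme and no-compound control wells.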
* marks the source's active call; other numbers are inactive results; ? = inconclusive; . = no result given; [ ] = dose if it differs, or a comment. The call rests on the fitted dose curve; in most records, active means well fitted curve in the direction sought with a large enough effect; inconclusive means small, poorly fitted or top-dose-only effect, or another doubt; inactive means no such curve, though single readings can be large; an effect the other way counts as inactive or inconclusive. Unless noted, on the % scale 0 is the no-effect control and ±100 the full control effect; potency means the concentration at half of the fitted maximal effect.

SMILES	AmpC inh no detg	Sm TGR inh	AmpC inh detg
CC(CNC(=O)c1ccc2c(c1)nc1n2CCCCC1)c1ccccc1 (stereo not drawn)	.	1%	-1%
COc1ccc([N+](=O)[O-])cc1NC(=O)C(C)OC(=O)/C=C/c1ccco1 (stereo not drawn)	-46%	50µM*	-3%
Cc1ccc2cc(C=C(C#N)C#N)c(Cl)nc2c1	-22%	2.8µM*	-13%
O=C1/C(=C/Nc2ccc3c(c2)OCO3)CCc2ccccc21	0%	?	0%
O=c1c(Cl)c(NCCCO)cnn1-c1nc2ccccc2[nH]1	-3%	8.9µM*	5%
Cc1ccccc1CS(=O)(=O)c1cn(CC(=O)N2CCC(C)CC2)c2ccccc12	25%	-9%	-6%
CCN(CC)CCN1C(=O)C(O)=C(C(=O)c2cccs2)C1c1ccccn1 (stereo not drawn)	-7%	?	-4%
COc1ccc(C2SCC(=O)Nc3c2c(=O)[nH]n3C2CCCCCC2)cc1 (stereo not drawn)	-22%	40µM*	?
CC(=O)Oc1oc(-c2ccccc2)nc1/C=N/c1ccccn1	-27%	28µM*	7%
CN(C)c1nc(N)nc(/C(C#N)=C/C2CC3C=CC2C3)n1 (stereo not drawn)	10%	40µM*	6%
CCOC(=O)c1ccc(N2C(=O)CC(N3CCC(Nc4ccc(F)cc4)CC3)C2=O)cc1 (stereo not drawn)	28%	56µM*	?
CCOc1ccc(NC(=O)CN(C)C(=O)c2cc(C)on2)cc1OCC	-6%	0%	?
CSc1ccc(CNC(=O)Cc2csc3ccccc23)cc1	.	-7%	25%
CCOc1ccc(OCc2ccc(C(=O)NN)o2)cc1	-31%	18%	-4%
Cc1cc(-n2c(C)nc3ccccc3c2=O)ccc1NC(=O)c1ccc(C)c([N+](=O)[O-])c1	.	14%	3%
CCOC(=O)c1nc(N2CCN(c3ccc(F)cc3)CC2)c2c(C)noc2n1	.	-10%	-4%
Cc1cccc(NC(=S)N=Nc2c(O)[nH]c3ccccc23)c1	32µM*	-1%	?
O=C(CCN1C(=O)/C(=C/c2cccs2)SC1=S)Nc1ccc(C(=O)O)c(O)c1	1.3µM*	0%	-4%
Cc1sc2ncn(-n3c(C)ccc3C)c(=O)c2c1C	-10%	?	-17%
COc1ccc(CNC(=O)CC(C)n2nc(C)cc2C)cc1 (stereo not drawn)	.	4%	26%
CC(C)COc1ccc(C(=O)N2CCCCC2CCN2CCCCC2)cc1 (stereo not drawn)	.	-3%	-2%
Cc1ccc(NC(=O)CCl)c(C)c1	-36%	25µM*	8%
O=C(O)CCc1nc2ccccc2n(CCc2ccccc2)c1=O	-21%	40µM*	1%
CC(=O)c1cccc(NC(=S)NC(=O)C(C)C)c1	-11%	-29%	0%
Cc1nnc(SCc2nc3ccccc3c(=O)n2-c2ccccc2Cl)n1N	-11%	56µM*	-15%
SMILES	AmpC inh no detg	Sm TGR inh	AmpC inh detg
N#Cc1ccccc1NC(=O)C(=O)NCC(c1ccc2c(c1)OCO2)N1CCOCC1 (stereo not drawn)	.	6%	0%
N=c1c(C(=O)NCC2CCCO2)cc2c(=O)n3ccccc3nc2n1CCCO (stereo not drawn)	.	5%	6%
CN(C)C(CNC(=O)c1ccc(S(=O)(=O)Nc2ccccc2F)cc1)c1ccccc1 (stereo not drawn)	-8%	6%	-12%
O=C1CC(c2ccccc2)CC(O)=C1C=NCCN1CCN(C(=O)Cc2ccccc2)CC1 (stereo not drawn)	115%	-33%	1%
Cc1cccc(CCn2c(=O)c3ccccc3n(Cc3cccc(F)c3)c2=O)c1	.	9%	14%
COc1ccc(C(=O)c2cn(Cc3ccccc3F)c3cc4c(cc3c2=O)OCCO4)cc1OC	.	8%	-14%
CCN(CC)c1ccc2c(Cl)cc(=O)oc2c1	-17%	0%	0%
Fc1ccccc1NC(=S)Nc1cccnc1	-13%	16µM*	-4%
COC(=O)c1ccccc1NC(=O)C1CCCN(C(=O)c2cnn(-c3ccc(F)cc3)c2-n2cccc2)C1 (stereo not drawn)	.	3%	?
COc1ccc(CCNC(=O)c2ccc(Cn3c(=O)c4ccccc4n(CC(=O)C(C)(C)C)c3=O)cc2)cc1OC	.	8%	22%
Cc1cccc(CS(=O)(=O)c2nnc([C@H](Cc3ccccc3)NC(=O)OC(C)(C)C)o2)c1	-55%	1.8µM*	40µM*
COc1ccc(/C=C/C(=O)c2c(O)cc(C)oc2=O)c(OC)c1	-39%	0%	5%
CCOC(=O)c1sc(NC(=O)Cn2nnc3sc4c(c3c2=O)CCC(C(C)(C)C)C4)nc1C (stereo not drawn)	3.5µM*	-21%	-10%
O=C(O)Cc1sc(Nc2ccccc2)nc1-c1ccccc1	.	-16%	0%
N#Cc1ccc(C(=O)Nc2ccccc2-c2nc3ccccc3s2)c(F)c1	.	-11%	-2%
Cc1ccc(CNC(=O)C(=O)NCC(c2cccs2)S(=O)(=O)c2cccs2)cc1 (stereo not drawn)	.	22µM*	0%
O=C(Nc1ccccc1F)C(Cc1ccccc1)N1Cc2ccccc2C1=O (stereo not drawn)	.	5%	23%
O=C(c1ccc(CS(=O)c2ccccc2Cl)o1)N1CCN(c2cccc(C(F)(F)F)c2)CC1 (stereo not drawn)	.	1%	10%
CCN1CCN(C(c2ccc(Cl)cc2)c2c(O)cc(C)n(CCOC)c2=O)CC1 (stereo not drawn)	.	4.5µM*	11%
CCc1ccc(C(C(=O)NCc2ccc(OC)cc2)N(CCOC)C(=O)Cc2cccs2)cc1 (stereo not drawn)	0%	-15%	-6%
Cc1cc(/C=C(\C#N)C(=O)Nc2ccc(Cl)cc2)c(C)n1-c1ccc(N2CCOCC2)c([N+](=O)[O-])c1	7.9µM*	-13%	-4%
CCOc1cc2[nH]c(=O)n(CCCC(=O)N3CCN(c4ccc(OC)cc4)CC3)c(=O)c2cc1OCC	.	8%	2%
COc1ccc(S(=O)(=O)N2CCOCC2)cc1NC(=O)COc1ccc(C)cc1	77%	.	.
CC(C)(C)c1ccc(OCC(=O)N(Cc2ccco2)Cc2ccccc2F)cc1	.	1%	27%
O=C1CC(N2CCC(c3nc4ccccc4o3)CC2)C(=O)N1c1ccc(F)cc1 (stereo not drawn)	106%	-19%	7%
SMILES	AmpC inh no detg	Sm TGR inh	AmpC inh detg
NC(=O)c1nc(-c2ccc(F)c(F)c2)nc2c1[nH]c(=O)n2-c1cccc(Cl)c1	.	-2%	-3%
CC(C)CCNC(=O)CN1C(=O)c2cccnc2Oc2ccccc21	.	-4%	-2%
CN1CCN(CCNC(=O)c2cnn(-c3ccc(Cl)cc3)c2C2CCN(C(=O)OC(C)(C)C)CC2)CC1	.	5%	24%
CC(C)[C@H](NC(=O)CCCn1nnc2ccccc2c1=O)C(=O)O	-4%	40µM*	1%
Cc1ccc(S(=O)(=O)c2cc3ccccc3oc2=Nc2ccc3c(c2)OCO3)cc1	-13%	2%	5%
COc1ccc(CNC(=O)C(=O)NCC(c2cccs2)S(=O)(=O)c2ccc(F)cc2)cc1 (stereo not drawn)	.	-30%	0%
